This note sets out measurements from ChEMBL document CHEMBL3988442, “University of Dundee, Small-Polar-MMV Screening Library” (2021).

Molecules are shown by their SMILES. For some of these results: Potency and affinity values are given separately.

Common to all, as to design: scale not given: direction of the effect not stated beside the values
The target of test [1] is Protein translocase subunit SecA (Escherichia coli (strain K12)) (UniProt P10408). Nature of the test: Assay to Identify E. coli SecA ATPase Inhibitors. Type of test: functional. To be noted: 30 µM.
Sequence of Protein translocase subunit SecA (Escherichia coli (strain K12)) (P10408 whole entry): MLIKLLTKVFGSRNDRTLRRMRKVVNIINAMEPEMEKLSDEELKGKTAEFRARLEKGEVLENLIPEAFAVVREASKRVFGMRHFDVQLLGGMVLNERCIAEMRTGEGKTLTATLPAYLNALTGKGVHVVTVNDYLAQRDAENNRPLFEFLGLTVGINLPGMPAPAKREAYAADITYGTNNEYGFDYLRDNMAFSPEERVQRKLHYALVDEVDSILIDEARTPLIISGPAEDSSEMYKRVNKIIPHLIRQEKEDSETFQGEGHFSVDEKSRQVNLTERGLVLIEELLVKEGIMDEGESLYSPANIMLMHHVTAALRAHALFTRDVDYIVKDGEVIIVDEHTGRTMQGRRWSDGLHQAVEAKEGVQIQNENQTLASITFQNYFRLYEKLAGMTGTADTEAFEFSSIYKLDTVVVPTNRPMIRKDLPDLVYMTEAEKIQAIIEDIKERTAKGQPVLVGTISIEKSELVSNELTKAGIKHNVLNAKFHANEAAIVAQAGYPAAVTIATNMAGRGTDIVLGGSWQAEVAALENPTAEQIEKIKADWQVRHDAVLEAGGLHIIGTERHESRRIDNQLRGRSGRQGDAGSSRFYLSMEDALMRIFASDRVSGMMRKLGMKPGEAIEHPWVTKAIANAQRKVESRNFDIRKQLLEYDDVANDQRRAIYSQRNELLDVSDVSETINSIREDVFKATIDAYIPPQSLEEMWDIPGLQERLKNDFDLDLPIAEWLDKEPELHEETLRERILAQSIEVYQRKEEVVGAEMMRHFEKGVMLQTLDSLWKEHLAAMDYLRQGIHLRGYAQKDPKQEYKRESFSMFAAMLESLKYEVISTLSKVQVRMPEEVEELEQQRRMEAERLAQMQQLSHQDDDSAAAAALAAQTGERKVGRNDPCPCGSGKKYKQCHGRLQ
The target of test [2] is T1, Ubiquitin-activating enzyme e1, putative (Leishmania donovani (strain BPK282A1)) (UniProt E9BSI1).
T1 sequence (whole entry): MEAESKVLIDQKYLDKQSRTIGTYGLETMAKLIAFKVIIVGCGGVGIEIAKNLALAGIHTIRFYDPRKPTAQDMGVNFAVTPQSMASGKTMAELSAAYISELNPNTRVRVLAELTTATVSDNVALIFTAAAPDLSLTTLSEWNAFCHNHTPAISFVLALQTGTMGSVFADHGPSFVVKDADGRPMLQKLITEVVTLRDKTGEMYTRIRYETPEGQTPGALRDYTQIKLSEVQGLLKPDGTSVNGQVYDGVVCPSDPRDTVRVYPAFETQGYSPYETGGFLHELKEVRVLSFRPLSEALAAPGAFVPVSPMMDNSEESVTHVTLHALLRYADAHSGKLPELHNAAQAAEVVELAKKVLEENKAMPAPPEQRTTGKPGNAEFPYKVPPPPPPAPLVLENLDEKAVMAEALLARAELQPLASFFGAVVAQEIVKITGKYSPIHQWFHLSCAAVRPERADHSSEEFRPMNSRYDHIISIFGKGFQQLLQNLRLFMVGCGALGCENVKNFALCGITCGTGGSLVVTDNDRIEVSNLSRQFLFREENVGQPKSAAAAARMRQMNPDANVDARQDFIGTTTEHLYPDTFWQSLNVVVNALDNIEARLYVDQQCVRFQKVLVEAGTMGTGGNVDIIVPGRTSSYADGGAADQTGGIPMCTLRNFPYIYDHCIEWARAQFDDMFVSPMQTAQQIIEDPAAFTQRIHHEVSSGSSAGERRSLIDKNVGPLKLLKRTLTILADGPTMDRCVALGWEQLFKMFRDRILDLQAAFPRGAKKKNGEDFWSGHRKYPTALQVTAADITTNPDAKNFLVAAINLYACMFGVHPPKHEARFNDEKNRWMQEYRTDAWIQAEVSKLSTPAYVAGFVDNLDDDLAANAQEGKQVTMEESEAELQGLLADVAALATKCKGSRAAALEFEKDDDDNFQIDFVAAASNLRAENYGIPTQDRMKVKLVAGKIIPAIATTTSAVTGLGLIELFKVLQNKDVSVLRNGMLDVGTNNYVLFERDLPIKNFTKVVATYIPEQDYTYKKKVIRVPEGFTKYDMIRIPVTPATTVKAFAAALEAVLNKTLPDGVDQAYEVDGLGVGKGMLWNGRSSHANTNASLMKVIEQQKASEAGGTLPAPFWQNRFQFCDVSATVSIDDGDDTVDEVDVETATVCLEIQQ
Nature of the test: Leishmania donovani Ubiquitin Activating Enzyme (LdE1). Type of test: functional. As to conditions: 30 µM.

In test [3] the target is AMP-activated protein kinase, AMPK (Homo sapiens) (UniProt P54646+O43741+P54619+Q9UGJ0+Q9Y478+Q13131+Q9UGI9). Nature of the test: AMP-dependent Kinase enzyme assay. An in vitro enzyme assay that detects ADP turnover that is directly proportional to AMPK activity. This uses naive AMPK that is activated during the assay with MK-8722. As to conditions: 30 µM. Type of test: functional.

Test [4] addresses Sialic acid-binding Ig-like lectin 9 (Homo sapiens) (UniProt Q9Y336). The test is described as follows: Hs-Siglec9 ALPHAscreen SOP 20170721. To be noted: 10 µM. (In general: Bead proximity is the source of the signal in Alpha formats.)
Test [5] has as its system Trypanosoma cruzi. Nature of the test: Trypanosoma cruzi phosphomannomutase and mannose-1-phosphate guanylyltransferase assay. Format: functional. As to conditions: 10 µM.
The target in test [6] is T2, Arginase-2, mitochondrial (Homo sapiens) (UniProt P78540).
T2 sequence (whole entry): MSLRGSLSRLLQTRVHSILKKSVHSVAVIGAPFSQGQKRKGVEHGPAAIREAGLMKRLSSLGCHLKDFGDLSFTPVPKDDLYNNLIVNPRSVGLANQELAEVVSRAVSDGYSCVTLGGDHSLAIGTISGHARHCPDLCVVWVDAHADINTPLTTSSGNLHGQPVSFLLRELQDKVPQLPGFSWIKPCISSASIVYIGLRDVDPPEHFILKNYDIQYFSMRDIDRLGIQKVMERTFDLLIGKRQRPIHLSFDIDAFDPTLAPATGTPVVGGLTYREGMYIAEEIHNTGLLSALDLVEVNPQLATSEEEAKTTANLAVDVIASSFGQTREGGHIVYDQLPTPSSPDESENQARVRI
The test is described as follows: in vitro enzyme assay to detect the production of urea directly proportional to the activity of Arginase II. Note: in the data most compounds retested in dose-response had high values. Format: functional. To be noted: 33.3 µM.

Test [7] has as its target T3, Proteasome subunit beta (Trypanosoma cruzi) (UniProt O96673).
T3 sequence (whole entry): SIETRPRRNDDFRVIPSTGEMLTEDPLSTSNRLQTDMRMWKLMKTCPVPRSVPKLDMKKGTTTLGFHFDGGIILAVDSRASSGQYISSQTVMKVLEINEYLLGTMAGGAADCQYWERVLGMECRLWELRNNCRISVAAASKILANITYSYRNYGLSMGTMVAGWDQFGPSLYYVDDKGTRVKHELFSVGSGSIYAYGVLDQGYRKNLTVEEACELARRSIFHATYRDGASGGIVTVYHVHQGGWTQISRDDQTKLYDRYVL
Nature of the test: Trypanosoma cruzi proteasome chymotrypsin-like activity (TcProtChymo) assay. Note: in the data most compounds retested in dose-response had high values. Format: functional. To be noted: 9.37 µM.

For test [8], the species on record is Homo sapiens. Nature of the test: To identify inhibition of the IFN signalling (Jak-Stat) pathway via expression of an eGFP reporter gene under the control of an IFN-stimulated response element (ISRE) containing MxA promoter. As to conditions: 30 µM. Type of test: functional. In general terms: In a reporter assay the amount or activity of a reporter protein is the signal.

The target in test [9] is T4, Tyrosyl-tRNA synthetase, putative (Trypanosoma cruzi (strain CL Brener)) (UniProt Q4DSP6).
T4 sequence (whole entry): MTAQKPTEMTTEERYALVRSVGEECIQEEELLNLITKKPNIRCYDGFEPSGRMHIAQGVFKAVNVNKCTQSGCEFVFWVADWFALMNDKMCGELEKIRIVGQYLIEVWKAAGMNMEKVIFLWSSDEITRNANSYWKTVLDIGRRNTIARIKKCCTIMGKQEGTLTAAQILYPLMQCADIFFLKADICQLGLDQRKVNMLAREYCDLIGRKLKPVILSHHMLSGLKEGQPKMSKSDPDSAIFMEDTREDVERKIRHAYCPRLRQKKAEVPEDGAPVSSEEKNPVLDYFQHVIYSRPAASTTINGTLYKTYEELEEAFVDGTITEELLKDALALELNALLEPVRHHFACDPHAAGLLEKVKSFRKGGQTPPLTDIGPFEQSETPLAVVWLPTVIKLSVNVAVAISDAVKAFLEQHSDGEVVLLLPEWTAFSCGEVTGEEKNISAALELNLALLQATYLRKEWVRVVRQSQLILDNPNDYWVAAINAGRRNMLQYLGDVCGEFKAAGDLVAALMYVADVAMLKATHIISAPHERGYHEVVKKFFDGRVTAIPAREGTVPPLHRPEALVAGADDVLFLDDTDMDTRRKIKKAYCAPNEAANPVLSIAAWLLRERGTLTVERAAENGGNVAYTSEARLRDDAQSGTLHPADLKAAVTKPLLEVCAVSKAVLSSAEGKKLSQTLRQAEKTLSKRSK
The test is described as follows: Trypanosoma cruzi tyrosyl tRNA synthetase (TcYRS) _High Tyrosine SOP. Note: in the data most compounds retested in dose-response had high values. Type of test: functional. As to conditions: 30 µM.

In test [10] the target is T4, Tyrosyl-tRNA synthetase, putative (Trypanosoma cruzi (strain CL Brener)). Nature of the test: Trypanosoma cruzi tyrosyl tRNA synthetase (TcYRS) SOP. Type of test: functional. As to conditions: 30 µM.
Test [11] addresses Chromo domain-containing protein 1 (Saccharomyces cerevisiae (strain ATCC 204508 / S288c) (Baker's yeast)) (UniProt P32657). Nature of the test: ScCHD-1 Enzyme Inhibition Assay. Note: in the data most compounds retested in dose-response had high values. Type of test: functional. To be noted: 30 µM.

Sequence of Chromo domain-containing protein 1 (Saccharomyces cerevisiae (strain ATCC 204508 / S288c) (Baker's yeast)) (P32657 whole entry, the tested form may be a part): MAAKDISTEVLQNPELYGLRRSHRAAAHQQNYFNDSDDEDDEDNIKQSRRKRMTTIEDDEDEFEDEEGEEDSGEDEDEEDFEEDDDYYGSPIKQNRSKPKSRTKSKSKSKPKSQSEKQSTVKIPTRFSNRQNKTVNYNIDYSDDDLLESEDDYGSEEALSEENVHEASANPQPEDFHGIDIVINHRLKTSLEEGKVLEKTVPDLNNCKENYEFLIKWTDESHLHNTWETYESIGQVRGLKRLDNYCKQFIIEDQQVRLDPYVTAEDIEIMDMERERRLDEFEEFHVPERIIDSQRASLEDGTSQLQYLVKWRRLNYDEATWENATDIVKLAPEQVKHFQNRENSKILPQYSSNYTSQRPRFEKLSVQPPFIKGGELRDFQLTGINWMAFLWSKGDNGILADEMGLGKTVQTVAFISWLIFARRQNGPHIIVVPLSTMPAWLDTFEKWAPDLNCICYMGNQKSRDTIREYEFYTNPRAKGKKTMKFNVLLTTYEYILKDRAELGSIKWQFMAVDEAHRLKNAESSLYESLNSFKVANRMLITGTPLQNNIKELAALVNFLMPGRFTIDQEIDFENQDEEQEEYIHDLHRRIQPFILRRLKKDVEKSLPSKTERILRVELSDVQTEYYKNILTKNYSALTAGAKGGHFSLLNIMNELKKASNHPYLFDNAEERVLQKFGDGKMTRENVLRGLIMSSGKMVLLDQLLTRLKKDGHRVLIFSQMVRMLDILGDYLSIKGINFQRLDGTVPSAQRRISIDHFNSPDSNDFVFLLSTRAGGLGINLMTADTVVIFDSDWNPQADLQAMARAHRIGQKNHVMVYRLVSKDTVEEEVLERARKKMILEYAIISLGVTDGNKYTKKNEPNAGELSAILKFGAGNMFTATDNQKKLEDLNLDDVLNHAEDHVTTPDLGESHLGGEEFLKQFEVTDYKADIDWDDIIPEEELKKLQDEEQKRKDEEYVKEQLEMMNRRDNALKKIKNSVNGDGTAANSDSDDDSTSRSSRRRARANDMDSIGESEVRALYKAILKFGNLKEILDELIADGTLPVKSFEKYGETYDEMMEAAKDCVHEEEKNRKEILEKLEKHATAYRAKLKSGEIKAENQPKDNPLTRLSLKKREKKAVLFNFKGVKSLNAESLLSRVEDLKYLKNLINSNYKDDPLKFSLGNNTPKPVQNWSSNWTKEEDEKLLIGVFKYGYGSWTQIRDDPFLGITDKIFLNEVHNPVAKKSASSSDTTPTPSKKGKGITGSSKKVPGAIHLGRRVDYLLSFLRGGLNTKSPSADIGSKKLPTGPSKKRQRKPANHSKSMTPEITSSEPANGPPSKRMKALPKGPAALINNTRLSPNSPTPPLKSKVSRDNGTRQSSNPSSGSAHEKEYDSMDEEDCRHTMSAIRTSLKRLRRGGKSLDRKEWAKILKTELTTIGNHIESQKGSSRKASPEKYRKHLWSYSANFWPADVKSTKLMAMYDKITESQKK
Sequence of Sialic acid-binding Ig-like lectin 9 (Homo sapiens) (Q9Y336 whole entry): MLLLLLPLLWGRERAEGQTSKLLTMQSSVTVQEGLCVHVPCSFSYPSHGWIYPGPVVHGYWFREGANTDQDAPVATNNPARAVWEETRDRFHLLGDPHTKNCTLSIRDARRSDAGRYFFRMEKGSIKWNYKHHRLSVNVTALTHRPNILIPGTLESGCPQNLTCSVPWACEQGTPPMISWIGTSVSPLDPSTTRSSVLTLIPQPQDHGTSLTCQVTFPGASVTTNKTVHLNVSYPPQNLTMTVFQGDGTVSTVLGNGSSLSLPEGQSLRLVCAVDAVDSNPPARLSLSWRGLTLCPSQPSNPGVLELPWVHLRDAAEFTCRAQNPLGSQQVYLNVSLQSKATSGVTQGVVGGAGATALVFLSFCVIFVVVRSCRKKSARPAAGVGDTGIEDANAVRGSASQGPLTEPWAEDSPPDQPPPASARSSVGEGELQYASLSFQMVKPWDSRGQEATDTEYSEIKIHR

Regarding `O=S(=O)(CCN1CCOC(Cn2cccn2)C1)C(F)(F)F` (stereo unspecified), the Percent Effect was -0.0845% in test [1]; 24.1% in [2]; 13.4% in [3]; -1.22% in [4]; 2.97% in test [5]; -1.5% in test [6]. Besides, the Percent Effect in test [7] was found to be 18.4%; in [8] it was 30.2%; in test [9] it was 8.33%; in test [10] it was 12.7%; in test [11] it was 61.7%.

For `COc1ccccc1C1(C(=O)NCCN2CCOCC2)CCOCC1`, the Percent Effect in [1] is -0.484%; in test [2], 10.8%; in test [3] it was -1.78%; in test [4] it was -1.23%; in test [5], -0.0943%; in test [6] it was -2.81%. Also, the Percent Effect was 12.4% in test [7]; -15.9% in [8]; 3.45% in test [9]; 13.6% in test [10]; -7.26% in [11].

For `Cc1n[nH]c(C2CN(C(=O)c3cc(C4CC4)[nH]n3)CCO2)n1` (stereo unspecified), the Percent Effect in [1] is -3.77%; in test [2], 13%; in test [3], 3.73%; in [4] it was 15.3%; in test [5], -0.0979%; in test [6], 0.632%. The Percent Effect in [7] is 9.78%; in test [8] it was -11%; in test [9], 5.71%; in test [10] it was 11.8%; in test [11] it was -11.2%.

With `COc1ccc(C(O)CNc2c(C#N)c(=O)n(C)c(=O)n2C)cc1` (stereo unspecified), the Percent Effect in test [1] is 0.0916%; in test [2] it was 12.7%; in test [3], 4.15%; in test [4], -13.6%; in test [5], -6.33%; in test [6] it was 5.32%. Besides, the Percent Effect in [7] is 2.87%; in [8] it was 9.61%; in test [9], 5.42%; in [10], 11.4%; in test [11] it was -5.56%.

Take `CC(C)c1nc(C(=O)NCCn2ccnc2)nn1-c1cccc(F)c1`: the Percent Effect in test [1] was -6%; in [2] it was 15.8%; in [3], -4.38%; in [4] it was -4.66%; in test [5], -3.46%; in test [6], -6.47%. Further, the Percent Effect in test [7] is 1.1%; in test [8] it was -1.8%; in test [9], 1.48%; in test [10], 6.17%; in test [11] it was -5.42%.

In the case of `Cc1nccn1C1CCCN(C(=O)c2ccc3c(c2)nnn3C)C1` (stereo unspecified), the Percent Effect is -3.52% in [1]; 10.5% in test [2]; -2.69% in test [3]; 0.191% in test [4]; -4.95% in test [5]; 5.75% in [6]. In addition, the Percent Effect was 9.9% in test [7]; 3.52% in test [8]; 4.43% in [9]; 6.17% in test [10]; -4.12% in test [11].

Consider `Cc1cnc(N2CCCC3(CCN(Cc4csc(C)n4)C3=O)C2)nc1` (stereo unspecified), for which the Percent Effect in test [1] was -1.53%; in [2] it was 10.7%; in test [3], 2.83%; in test [4] it was 3.4%; in test [5], 0.965%; in test [6], -54.3%. In addition, the Percent Effect in [7] is 5.64%; in test [8], -4.88%; in test [9], 4.17%; in test [10], 20%; in [11] it was -8.92%.

Turning to `CCCc1ncc(C(=O)N2CCOC(c3nc(C)n[nH]3)C2)s1` (stereo unspecified), the Percent Effect is -2.75% in [1]; -3.8% in test [2]; 4.69% in test [3]; 3.58% in test [4]; -6.46% in test [5]; 7.1% in [6]. Also, the Percent Effect was 5.66% in [7]; 11.7% in [8]; 1.04% in test [9]; -2.53% in [10]; 9.76% in test [11].

As for `COc1ccc(F)c(CN2CCC(c3cc(O)nc(C)n3)C2)c1` (stereo unspecified), the Percent Effect in [1] is -8.36%; in test [2] it was 23%; in test [3] it was -0.897%; in test [4], -0.78%; in [5], 5.93%; in test [6] it was -3.94%. In addition, the Percent Effect in test [7] is 15.3%; in [8], 11.7%; in [9], 5.38%; in [10], 14.3%; in test [11] it was -15%.

In the case of `Cc1nc(N2CCN(C)CC2)ncc1C(=O)N1CC(C)(C)C(C)(O)C1` (stereo unspecified), the Percent Effect in test [1] is -0.364%; in test [2], 2.7%; in test [3], 6.69%; in test [4], -5.09%; in test [5] it was -9.09%; in test [6], -8.19%. The Percent Effect in [7] is 13%; in test [8], 11.1%; in test [9], 0%; in test [10] it was -16.1%; in test [11], 103%.

On to `C=C(C)C(=O)N1CCC(C(=O)c2cc(C)cnc2N)CC1`, for which the Percent Effect is -7.55% in [1]; 5.33% in test [2]; 0.0671% in [3]; 1.76% in [4]; 7.09% in [5]; -1.63% in [6]. In addition, the Percent Effect in test [7] is 5.55%; in [8] it was 11.8%; in test [9], 7.45%; in test [10], 14.1%; in test [11] it was -3.43%.
